# Laboratory results: the supplement of paper PMC8728848
# Shown is part of a subset that was picked to be rich in the strongest signals.
# How the values were obtained:
# Assay in all cases: glycan array binding signal (z-score within array); higher = stronger binding
# Settings in all cases: glycan notation: IUPAC condensed, linker removed
# [1] = target: Fuc(a1-2)Gal(b1-3)GlcNAc(b1-3)Gal(b1-4)Glc
# In short: (§1)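 Columns mapping to the same glycan were averaged after glycan names were converted to IUPAC-condensed notation. The data come from 3228 arrays in the Consortium for Functional Glycomics database, limited to those with an available protein sequence. Binding is reported as a within-array Z-score averaged across arrays of one protein sequence and across linkers.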
# [2] = target: Fuc(a1-2)Gal(b1-3)GlcNAc(b1-3)GalNAc
# In short: as §1
# [3] = target: Fuc(a1-2)Gal(b1-3)[Fuc(a1-4)]GlcNAc(b1-2)Man(a1-3)[Fuc(a1-2)Gal(b1-3)[Fuc(a1-4)]GlcNAc(b1-2)Man(a1-6)]Man(b1-4)GlcNAc(b1-4)[Fuc(a1-6)]GlcNAc(b1-4)[Fuc(a1-6)]GlcNAc
# In short: as §1
# [4] = target: Fuc(a1-2)Gal(b1-3)[Fuc(a1-4)]GlcNAc(b1-3)[Gal(b1-4)GlcNAc(b1-6)]Gal(b1-4)Glc
# In short: as §1
# [5] = target: Fuc(a1-2)Gal3S(b1-4)GlcNAc
# In short: as §1
# [6] = target: Fuc(a1-2)Gal6S(b1-3)GlcNAc6S
# In short: as §1
# [7] = target: Fuc(a1-2)[GalNAc(a1-3)]Gal
# In short: as §1
# [8] = target: Fuc(a1-2)[GalNAc(a1-3)]Gal(b1-4)GlcNAc
# In short: as §1
# [9] = target: Fuc(a1-2)[GalNAc(a1-3)]Gal(b1-4)GlcNAc(b1-3)Gal(b1-4)GlcNAc
# In short: as §1
# [10] = target: Fuc(a1-2)[GalNAc(a1-4)]Gal(b1-4)GlcNAc
# In short: as §1
# [11] = target: Fuc(a1-2)[GalNAc(b1-3)]Gal
# In short: as §1
# [12] = target: Fuc(a1-3)[Gal(b1-4)]GlcNAc(b1-2)Man
# In short: as §1
# [13] = target: Fuc(a1-3)[Gal(b1-4)]GlcNAc(b1-3)Gal(b1-4)[Fuc(a1-3)]GlcNAc
# In short: as §1
# [14] = target: Fuc(a1-3)[Gal(b1-4)]GlcNAc(b1-3)GalNAc
# In short: as §1
# [15] = target: Fuc(a1-3)[Gal(b1-4)]GlcNAc6S
# In short: as §1
# Gal(a1-3)GalNAc = target: Gal(a1-3)GalNAc
# In short: as §1
# Gal(a1-4)GlcNAc = target: Gal(a1-4)GlcNAc
# In short: as §1
# Gal(b1-3)Gal = target: Gal(b1-3)Gal
# In short: as §1
# [16] = target: Gal(b1-3)GalNAc(b1-3)Gal(a1-4)Gal(b1-4)Glc
# In short: as §1
# [17] = target: Gal(b1-3)GlcNAc(b1-3)Gal(b1-4)GlcNAc(b1-2)[Gal(b1-3)GlcNAc(b1-3)Gal(b1-4)GlcNAc(b1-6)]Man(a1-6)[Gal(b1-3)GlcNAc(b1-3)Gal(b1-4)GlcNAc(b1-2)Man(a1-3)]Man(b1-4)GlcNAc(b1-4)[Fuc(a1-6)]GlcNAc
# In short: as §1
# [18] = target: Gal(b1-3)GlcNAc(b1-3)Gal(b1-4)GlcNAc(b1-3)Gal(b1-4)GlcNAc(b1-2)[Gal(b1-3)GlcNAc(b1-3)Gal(b1-4)GlcNAc(b1-3)Gal(b1-4)GlcNAc(b1-6)]Man(a1-6)[Gal(b1-3)GlcNAc(b1-3)Gal(b1-4)GlcNAc(b1-3)Gal(b1-4)GlcNAc(b1-2)Man(a1-3)]Man(b1-4)GlcNAc(b1-4)[Fuc(a1-6)]GlcNAc
# In short: as §1
# Gal(b1-4)Gal = target: Gal(b1-4)Gal
# In short: as §1
# Gal(b1-4)GlcNAc(b1-2)Man = target: Gal(b1-4)GlcNAc(b1-2)Man
# In short: as §1
# [19] = target: Gal(b1-4)GlcNAc(b1-2)Man(a1-3)[Man(a1-6)]Man(b1-4)GlcNAc(b1-4)GlcNAc
# In short: as §1
# [20] = target: Gal(b1-4)GlcNAc(b1-2)[Gal(b1-4)GlcNAc(b1-4)]Man(a1-3)[GlcNAc(b1-4)][Gal(b1-4)GlcNAc(b1-2)[Gal(b1-4)GlcNAc(b1-6)]Man(a1-6)]Man(b1-4)GlcNAc(b1-4)GlcNAc
# In short: as §1
# [21] = target: Gal(b1-4)GlcNAc(b1-2)[Gal(b1-4)GlcNAc(b1-6)]Man(a1-6)[GlcNAc(b1-4)][Gal(b1-4)GlcNAc(b1-2)Man(a1-3)]Man(b1-4)GlcNAc(b1-4)GlcNAc
# In short: as §1
# [22] = target: Gal(b1-4)GlcNAc(b1-3)Gal(b1-3)GlcNAc
# In short: as §1
# [23] = target: Gal(b1-4)GlcNAc(b1-3)Gal(b1-4)Glc
# In short: as §1
# [24] = target: Gal(b1-4)GlcNAc(b1-3)Gal(b1-4)GlcNAc
# In short: as §1
# [25] = target: Gal(b1-4)GlcNAc(b1-3)Gal(b1-4)GlcNAc(b1-2)[Gal(b1-4)GlcNAc(b1-3)Gal(b1-4)GlcNAc(b1-6)]Man(a1-6)[Gal(b1-4)GlcNAc(b1-3)Gal(b1-4)GlcNAc(b1-2)Man(a1-3)]Man(b1-4)GlcNAc(b1-4)[Fuc(a1-6)]GlcNAc
# In short: as §1
binder,measurement,setting,value
EUL D1A second (Oryza sativa) (protein) GAATACTIGGVPVHTVRVFSAAGEDYCLTVRNGTACLAPKNPRDDYQHWIKDMRHSNKIRDEEGYPAFALVNKVTGEAIKHSTGQGHPVKLVPYNPEYQDESVLWTESKDVGKGFRCIRMVNNIYLNFDAFHGDKDHGGIHDGTEIVLWKWCEGDNQRWKILPWILEQKLISEEDLNSAVDHHHHHH,glycan array binding signal (z-score),[1],-1.01
same,glycan array binding signal (z-score),[2],-0.565
same,glycan array binding signal (z-score),[3],0.045
same,glycan array binding signal (z-score),[4],1.09
same,glycan array binding signal (z-score),[5],0.228
same,glycan array binding signal (z-score),[6],1.43
same,glycan array binding signal (z-score),[7],-0.789
same,glycan array binding signal (z-score),[8],-1.07
same,glycan array binding signal (z-score),[9],-0.086
same,glycan array binding signal (z-score),[10],0.772
same,glycan array binding signal (z-score),[11],-0.072
same,glycan array binding signal (z-score),[12],0.112
same,glycan array binding signal (z-score),[13],-0.106
same,glycan array binding signal (z-score),[14],0.566
same,glycan array binding signal (z-score),[15],-0.105
same,glycan array binding signal (z-score),Gal(a1-3)GalNAc,-1.42
same,glycan array binding signal (z-score),Gal(a1-4)GlcNAc,-1.01
same,glycan array binding signal (z-score),Gal(b1-3)Gal,-0.342
same,glycan array binding signal (z-score),[16],2.08
same,glycan array binding signal (z-score),[17],4.86
same,glycan array binding signal (z-score),[18],4.47
same,glycan array binding signal (z-score),Gal(b1-4)Gal,3.37
same,glycan array binding signal (z-score),Gal(b1-4)GlcNAc(b1-2)Man,1.59
same,glycan array binding signal (z-score),[19],-0.232
same,glycan array binding signal (z-score),[20],-0.986
same,glycan array binding signal (z-score),[21],-0.799
same,glycan array binding signal (z-score),[22],-0.245
same,glycan array binding signal (z-score),[23],-0.283
same,glycan array binding signal (z-score),[24],-0.532
same,glycan array binding signal (z-score),[25],3.31
